About 50,000 (12%) of roughly 420,000 compounds were called active. Roughly 26% stayed inconclusive and do not appear here. The sample holds actives, similar compounds and a random draw of the others, so the mix is not that of the screen. Values without a mark were called inactive. The call rests on the fitted dose curve; in most records, active means well fitted inhibition curve with a large enough effect; inconclusive means small, poorly fitted or top-dose-only effect; inactive means flat fitted curve, though single readings scatter.
Test: qHTS for Inhibitors of human tyrosyl-DNA phosphodiesterase 1 (TDP1): qHTS in cells in presence of CPT; further: nearly all actives have a fitted effect of over 55% in size
Settings: chicken DT40 Tdp1-/-;hTDP1 cells + 20 nM CPT, ATP luminescence, 48 h; series mostly up to 46.2 µM; activity change, negative = growth inhibition: at the top concentration
Method in brief: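 Chicken DT40 Tdp1-/- cells complemented with human TDP1, 400 cells/well, exposed to compounds plus 20 nM camptothecin for at least 48 h at 37 C; viability read as ATP content by CellTiter-Glo luminescence.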
On the % scale 0 is the no-effect control and ±100 the full control effect; potency means the concentration at half of the fitted maximal effect.

Row | Structure (SMILES) | activity change, negative = growth inhibition | Potency
1 | CCCc1cc(=O)oc2c(C)c(OCC(=O)N3CCC(C(=O)O)CC3)ccc12 | -4.53% | 
2 | Cc1ccc(CN(Cc2cccnc2)C(=S)Nc2cc(Cl)ccc2C)cc1 |  | 13 µM (active)
3 | O=NN(CCCl)C(=O)NCCc1cccc[n+]1[O-] | -1.12% | 
4 | COc1ccc(S(=O)(=O)Nc2ccc(O)c(Sc3nc4ccccc4s3)c2)cc1 | -15.5% | 
5 | N#Cc1cc([N+](=O)[O-])ccc1NCC1CCCO1 (stereo not drawn) | -1.48% | 
6 | O=C(NCCc1ccccn1)c1nc(Cn2cc([N+](=O)[O-])cn2)no1 | 5.17% | 
7 | CC(C(=O)N(C)CC(=O)Nc1ccccc1C(F)(F)F)N1C(=O)c2ccccc2C1=O (stereo not drawn) | 8.73% | 
8 | O=C(c1cc(-c2ccc(O)cc2)on1)N1CCCc2ccccc21 | -19.2% | 
9 | CCC(=O)N1CCc2cc(S(=O)(=O)NC(Cc3ccccc3)C(=O)NCc3ccc(C)cc3)ccc21 (stereo not drawn) | -22.3% | 
10 | Cc1ccccc1NC(=O)N1CCCC1C(=O)NCc1ccccc1 (stereo not drawn) | -11.8% | 
11 | COC(=O)C1=C(C(=O)OC)C2(OC1c1ccc(Br)cc1)C(=O)c1ccccc1C2=O (stereo not drawn) | -7.41% | 
12 | O=C(COC(=O)c1cccnc1Cl)NC(=O)NC1CCCCC1 | -26.5% | 
13 | COc1cccc(CN(C)CC(=O)Nc2sc3c(c2C#N)CCC3)c1 | 0.869% | 
14 | Cc1ccc(-c2ccc(CN3C(C(C)C)C(=O)N(Cc4cn(CCC5OCCO5)nn4)CCS3(=O)=O)cc2)cc1 (stereo not drawn) |  | 16.4 µM (active)
15 | CCCN1C2CCCC1CC(NC(=O)NC13CC4CC(CC(C4)C1)C3)C2 (stereo not drawn) |  | 16.4 µM (active)
16 | CC1CCCCC12NC(=O)N(CC(=O)Nc1ccc(S(=O)(=O)Nc3ncccn3)cc1)C2=O (stereo not drawn) | 0.923% | 
17 | CCOc1ccc(NC(=O)CC2C(=O)N(c3ccccc3)C(=O)N2CCOC)cc1 (stereo not drawn) | 7.81% | 
18 | Cc1cc(F)ccc1NC1(c2ccccc2)C(=O)c2ccccc2C1=O | 3.73% | 
19 | Cc1cc(NC(=O)c2ccccc2C)no1 | -8.51% | 
20 | CN(c1ccccc1)S(=O)(=O)c1ccc(Cl)c(C(=O)OCC(N)=O)c1 | 0.976% | 
21 | O=C(Nc1ccc(F)cc1)c1cc2c(s1)CCCC2 | -27.3% | 
22 | COc1ccc(CCNC(=O)Nc2ccc3c(c2)c(=O)n(C)n3C)cc1OC | 0.818% | 
23 | CC(C)NC(=O)NC(=O)CSc1nnc(-c2ccccc2F)n1N | -22.8% | 
24 | COc1cc(=O)n2c(c1C(=O)NC(C)c1ccco1)CCN(Cc1cc(C)cc(C)c1)CC2 (stereo not drawn) | -2.45% [at 9.04 µM] | 
25 | CC(=O)c1ccc(N2C(=NC(=O)C(C)C)SC3CS(=O)(=O)CC32)cc1 (stereo not drawn) | -10.8% | 
26 | CC(=O)Nc1nc(N(C)C)nc(N(C)C)n1 | 2.3% | 
27 | CN1CCN2c3ccccc3Cc3ccccc3[C@@H]2C1 |  | 13.3 µM (active)

Row | Structure (SMILES) | activity change, negative = growth inhibition | Potency
28 | Brc1ccc(Nc2c3c(nc4ncnn24)CCC3)cc1 |  | 25.9 µM (active)
29 | CCC(=O)c1ccc(OCC(=O)OCC(=O)NC2CCCCCC2)cc1 | -25.7% | 
30 | CCN(Cc1ccccc1)S(=O)(=O)c1cc(C(=O)O)ccc1OC | 2.08% | 
31 | O=C(Cc1ccc(Br)cc1)NCCN1CCOCC1 | 17.8% | 
32 | CC1(C(=O)NS(=O)(=O)c2ccccc2)CCN1C(=O)C1CCCCC1 (stereo not drawn) | -11.8% | 
33 | OCC1(CCOc2ccccc2)CCN(Cc2cn[nH]c2-c2ccccc2)CC1 | -27.5% | 
34 | O=C1c2ccccc2S(=O)(=O)c2cc(N3CCN(c4ccccn4)CC3)ccc21 | -14.1% | 
35 | COc1cc(OC)c(N(C)C(=O)c2cc3c(=O)oc4ccccc4c3s2)cc1Cl | 4.07% | 
36 | O=C(c1ccccc1)N1CCN(c2cc(-c3ccccc3)nc3cc(-c4cccc(Cl)c4)nn23)CC1 |  | 23.1 µM (active)
37 | COC(=O)c1ccc(NC(=O)CSc2nncc3ccc(OC)c(OC)c23)cc1 | -6.52% | 
38 | Cc1ccc(C)c(NC(=O)CCC(=O)NNC(=O)c2cccs2)c1 | -8.35% | 
39 | O=C(COC(=O)c1ccc([N+](=O)[O-])cc1Cl)NC(=O)c1ccccc1 | 1.48% | 
40 | Cc1nc(-c2ccc([N+](=O)[O-])cc2)c(-c2ccccc2)o1 | -23% | 
41 | CCn1c(SCC(=O)NC2CC2)nnc1-c1ccccn1 | -5.45% | 
42 | COc1ccc(CCc2nc(-c3cccs3)no2)cc1 | 4.51% | 
43 | CC(NS(=O)(=O)c1ccc(Cl)cc1)C(=O)Nc1ccc2c(c1)OCCO2 (stereo not drawn) | 0.47% | 
44 | CCC(C)(C)n1nnnc1C(c1ccccc1OC)N1CCSCC1 (stereo not drawn) | -10.4% | 
45 | Cc1ccc(Nc2nc(N3CCOCC3)nc(N3CCOCC3)n2)cc1Cl |  | 23.1 µM (active)
46 | COc1ccc(CCNC(=O)c2c(C)nn(-c3ccccc3)c2Cl)cc1 | -17.4% | 
47 | O=C(COC(=O)C12CC3CC(CC(O)(C3)C1)C2)NC12CC3CC(CC(C3)C1)C2 | -0.57% | 
48 | Cc1cc(/C=C(/C#N)C(=O)Nc2ccc(Cl)cc2)c(C)n1-c1cccnc1 | -22% | 
49 | Cc1ccc(S(=O)(=O)N/N=C\c2cc3c(cc2[N+](=O)[O-])OCO3)cc1 |  | 10.3 µM (active)
50 | COc1cccc(NC(=O)c2csnn2)c1 | 2.54% | 
51 | C=CCNC(=S)NNc1ncnc2sc3c(c12)CC(C)(C)OC3 |  | 4.61 µM (active)
52 | CC1(C)C/C(=N/Nc2ccc([N+](=O)[O-])cc2[N+](=O)[O-])C(C)(C)O1 | -11.8% | 
53 | CC(C)n1cnc2c(NCc3ccccc3)cc(OCC3CCN(C)CC3)cc21 |  | 20.6 µM (active)

— PubChem BioAssay AID686979 (National Center for Advancing Translational Sciences (NCATS), 2013)
